The list is not random: actives were taken first. Their share in the collection is about 2.8%.
EBV LMP1 NFkB = inhibitors of Epstein-Barr LMP1-induced NF-kappaB reporter | LMP1-induced NF-kappaB luciferase reporter cells, luminescence | inhibition, % at 12.5 µM | hit rate 0.69% among 350,000 | AID 504558; in the data active = inhibition above about 41%; inconclusive = no clear call, values can overlap the other calls;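 note: 0% = neutral control wells and 100% = reference inhibitor control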
HIV Env fusion = HIV envelope-mediated fusion inhibition; inhibition, % at 12.3 µM; AID 651610; hit rate 1.1% among 360,000; HeLa-JRFL Env/CEM21 cell fusion, luciferase;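 active = mean replicate inhibition score of at least 50 and every replicate individually at or above 50; inconclusive = only one of the two criteria met; inactive = mean below 50 and not all replicates reaching 50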;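 note: 0% = plate neutral controls and 100% = maraviroc near 300 nM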
N-glyco inh = N-linked glycosylation inhibition. AID 588692. D54 ERlucT glycosylation luciferase reporter, 24 h; percent of 100 nM tunicamycin response. hit rate 0.23% among 360,000. reporter increase, % at 12.5 µM;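 active = mean luciferase reporter signal, scaled so untreated is 0 and the glycosylation-blocking control 100, at or above a set limit in every replicate; inconclusive = mean reaches the limit but not every replicate does; inactive = mean below the limit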;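 note: luciferase carries N-glycosylation sites so blocking glycosylation raises the light; 0% = median of neutral control wells and 100% = median of 100 nM tunicamycin wells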
NSD2 HMT inh = inhibitors of human histone methyltransferase NSD2; NSD2 peptide methylation, AlphaScreen, 120 min; inhibition, % at 12.5 µM; hit rate 0.54% among 310,000; in the data active = inhibition above about 50%
Shn3 inh set2 = inhibitors of Schnurri-3 3'UTR reporter in osteoblasts; Clone20 osteoblast Shn3 3'UTR firefly luciferase, 24 h; inhibition, % at 12.5 µM; hit rate 0.52% among 360,000;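 active = mean inhibition of at least 75% with every replicate also reaching 75%; inconclusive = mean inhibition at least 75% but some replicate below; inactive = mean inhibition below 75%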;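 note: 0% = median of neutral control wells and 100% = pilot-screen positive control compound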
PAX8 reporter = inhibitors of PAX8 transcriptional activity in RMG-I cells; RMG-I TPO-luciferase reporter, SteadyGlo, 24 h; inhibition, % at 12.6 µM; hit rate 1.2% among 360,000;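 active = mean replicate inhibition at least 60% with every replicate also reaching 60%; inconclusive = only one of the two criteria is met; inactive = mean below 60% and not all replicates reaching 60%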;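 note: luciferase light reporting Pax8 driven TPO promoter activity; plate controls were median of neutral control wells for no effect and mitoxantrone controls for full effect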
* marks the source's active call; other numbers are inactive results; i = inactive; ? = inconclusive; · = no result given; ! = not confirmed by another sample; [ ] = remark or other dose.

SMILES | EBV LMP1 NFkB | HIV Env fusion | N-glyco inh | NSD2 HMT inh | Shn3 inh set2 | PAX8 reporter
C[C@H](CO)N1C[C@H](C)[C@@H](CN(C)Cc2ccc(C(F)(F)F)cc2)OCCCC[C@H](C)Oc2ccc(NS(=O)(=O)c3ccc(Cl)cc3)cc2C1=O | · | 55.0*[16.7 µM] | · | · | · | 99.4*
CC(C)NC(=O)N(C)C[C@@H]1Oc2ccc(NS(=O)(=O)c3cccs3)cc2C(=O)N([C@@H](C)CO)C[C@H]1C | · | 23.2[16.7 µM] | · | · | · | ·
COc1ccc2c(c1)OC(=O)CC2c1cc(OC)c(OC)c(OC)c1 (stereo not given) | 88.9* | -64.9 | 9.4 | · | -13.3 | -4.0
CCOC(=O)[C@@H]1[C@H]2COc3ccc(Br)cc3[C@@H]2N2C(=O)N(c3ccc(C(F)(F)F)cc3)C(=O)[C@@]12C | -5.3 | 66.2* | -2.7 | · | -0.6 | 11.9
O=C(c1ccc(COc2ccccc2Cl)o1)N1CCOCC1 | -7.9 | 23.8 | -1.6 | 28.4 | -0.6 | -19.6
C[C@@H]1CN([C@@H](C)CO)C(=O)c2cccc(NC(=O)Nc3ccccc3)c2O[C@H]1CN(C)C(=O)NC1CCCCC1 | · | · | · | · | · | -0.9
C[C@@]12C(=O)Nc3ccc(Cl)cc3C(=O)N1[C@H]1c3ccccc3OC[C@@H]1[C@@H]2c1ccccc1 | -15.0 | · | 27.6* | · | 26.6 | ·
O=C1ON=C(c2ccccc2)/C1=C/c1ccc(O)c(O)c1 | 5.4 | 29.0 | -7.2 | 24.5 | -15.5 | -4.6
CCOC(=O)CSc1nnc(-c2cc(OC)c(OC)c(OC)c2)o1 | 1.0 | -20.2 | 0.7 | -0.5 | -1.6 | 11.0
COCc1nc2ccccc2n1Cc1cccc(C)c1 | -0.6 | -1.7 | -0.9 | 2.4 | -5.3 | -8.2
CN(C)CC(CCC(CN(C)C)C(=O)c1ccccc1)C(=O)c1ccccc1 (stereo not given) | 83.7* | · | -22.9 | · | 97.7* | ·
CCCCc1c(-c2ccccc2F)ncn1CCc1ccccc1OC | · | 65.0* | · | · | · | -4.5
O=C(NC(=S)NNC(=O)c1cnccn1)c1ccc(F)cc1 | 16.0 | 8.1 | -7.4 | 6.2 | 66.0 | -4.1
CCN1CCN(c2ccc(S(=O)(=O)N3CCCCC3)cc2NC(=O)c2ccc([N+](=O)[O-])o2)CC1 | -19.9 | -16.1 | -14.1 | -2.2 | -51.5 | 56.4
CCOC(=O)[C@@H]1[C@H]2COc3ccc(Br)cc3[C@@H]2N2C(=O)N(c3ccc(F)cc3)C(=O)[C@@]12C | 2.3 | 99.9* | 0.5 | · | 16.8 | 4.6
C[C@@]12C(=O)Nc3ccc(F)cc3C(=O)N1[C@H]1c3cc(Cl)ccc3OC[C@@H]1[C@@H]2c1ccccc1 | -12.5 | 35.6 | 27.6* | · | 9.3 | 6.4
COc1cccc(-c2cn(CC[C@H]3CC[C@@H](NS(=O)(=O)Cc4ccccc4)[C@@H](CO)O3)nn2)c1 | · | -17.0[16.7 µM] | · | · | · | -15.1
CC1CCCCC1NC(=O)COC(=O)CCC(=O)c1cccs1 (stereo not given) | 1.8 | 0.1 | 0.3 | 0.5 | -14.0 | -3.3
CC(C)(C)n1nc(-c2ccc(F)cc2)c2c(N)ncnc21 | ? | · | -13.7 | 0.2 | 46.5 | ·
C[C@H](NC(=O)C[C@H]1C=C[C@H](NC(=O)C2CCOCC2)[C@H](CO)O1)c1ccccc1 | · | 2.5[16.7 µM] | · | · | · | -3.8
C[C@H]1CN([C@@H](C)CO)C(=O)Cc2cc(NS(=O)(=O)c3ccc(F)cc3)ccc2O[C@H]1CN(C)S(=O)(=O)c1ccccc1 | · | 16.8[16.7 µM] | · | · | · | ·
C=C(C)CN(CC)c1nc(N)c2c(N)nc3c(c2c1C#N)CC(=O)N3C12CC3CC(CC(C3)C1)C2 | 5.5 | 79.6* | · | 0.0 | 76.4 | 31.8
C[C@@]12C(=O)Nc3ccc(F)cc3C(=O)N1[C@H]1c3ccccc3OC[C@@H]1[C@@H]2c1ccccc1 | 1.6 | · | 11.4 | · | 19.4 | ·
Cc1noc(C)c1S(=O)(=O)N(C)C[C@@H]1Oc2ccc(NC(=O)Nc3ccccc3)cc2CC(=O)N([C@@H](C)CO)C[C@@H]1C | · | 84.8*[16.7 µM] | · | · | · | -8.7
CC(/C=C1\SC(=O)N(CCCC(=O)O)C1=O)=C\c1ccccc1 | 71.8* | · | -2.0 | 21.3 | ? | 33.2
SMILES | EBV LMP1 NFkB | HIV Env fusion | N-glyco inh | NSD2 HMT inh | Shn3 inh set2 | PAX8 reporter
CCN(CC)Cc1c(O)ccc2c1O/C(=C\C=C\c1ccccc1)C2=O | -82.9 | i | -3.7 | · | 94.9* | -19.0
CCCc1cc(=O)n2[nH]cc(-c3ccc(Cl)cc3)c2n1 | 44.1* | 84.9* | 4.1 | 2.7 | 0.9 | 29.1
CCOC(=O)[C@@H]1[C@H]2COc3cc(OC)ccc3[C@@H]2N2C(=O)N(c3ccc(C(F)(F)F)cc3)C(=O)[C@@]12C | 0.1 | -24.7 | 1.3 | · | 8.2 | 4.6
C[C@@H]1CN([C@@H](C)CO)C(=O)CCCn2nncc2CO[C@@H]1CN(C)C(=O)Nc1cccc(F)c1 | · | · | · | · | · | -1.2
O=C(c1ccccc1O)N1N=C(C(F)(F)F)CC1(O)c1ccc([N+](=O)[O-])cc1 (stereo not given) | -9.4 | 58.7* | -3.1 | 10.7 | -12.9 | 6.1
O=C(O)c1cccc(COc2ccccc2Cl)c1 | 74.4* | · | -13.6 | -2.8 | 88.7* | ·
COc1cccc(S(=O)(=O)N2CCCCN3[C@H](CO)[C@H](c4ccc(-c5ccccc5)cc4)[C@@H]3C2)c1 | · | · | · | · | · | 16.3
CC[C@@H](C)[C@@H]1CN([C@@H](CN2CCC[C@H]2CN2C(N)=NC[C@H]2C(C)C)C(C)C)C(=N)N1CCCC1CCCC1 | 2.3 | 17.3 | 0.9 | · | -8.3 | 84.4*
Cc1ccc(C(=O)N/C(=C\c2ccco2)C(=O)NCCc2c[nH]c3ccccc23)cc1 | -14.0 | · | 30.3* | 1.2 | -23.6 | 45.2
COc1ccc(CNCc2ccco2)cc1OCc1ccccc1 | -22.9 | · | -2.6 | · | 16.5 | ·
COc1ccc(S(=O)(=O)N(C)C[C@H]2Oc3c(NC(=O)C4CC4)cccc3C(=O)N([C@@H](C)CO)C[C@H]2C)cc1 | · | -41.4[16.7 µM] | · | · | · | ·
Cc1ccc(/C=C2/Sc3ccccc3N(CC(=O)NCC3CCCO3)C2=O)cc1 (stereo not given) | 11.1 | · | -2.9 | · | -15.4 | ·
CC1CCCCN1c1ncnc2ccccc12 (stereo not given) | 1.9 | · | -5.8 | -0.8 | 53.1 | ·
COc1ccccc1CCNCc1ccc(OC)c(OCc2ccccc2)c1 | 4.3 | 73.8* | 34.4* | 16.5 | 66.4 | ·
C[C@H](CO)N1C[C@H](C)[C@@H](CN(C)C(=O)c2ccccc2)OCCCC[C@H](C)Oc2ccc(NC(=O)CCC(F)(F)F)cc2C1=O | · | -53.0[16.7 µM] | · | · | · | 0.4

Screens (PubChem BioAssay)
